This is part of a sample that, as a whole, favours compounds with a hit. Of some 83,000 tested, about 20% had one in any assay.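 96-well plates, one dose, 48 hours. Percent growth reported; active if below 10.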 Unmarked numbers belong to inactive results. Active and inactive are the calls of the source.
Key:
Assay in all cases: NCI-60 one-dose screen, 48 h (100 = growth as untreated, 0 = no growth, -100 = all killed)
Details in all cases: 10 µM unless noted
NCI-H23 lung = system: NCI-H23 lung
NCI-H226 lung = system: NCI-H226 lung
NCI-H322M lung = system: NCI-H322M lung
HOP-62 NSCLC = system: HOP-62 NSCLC
NCI-H460 lung = system: NCI-H460 lung
HOP-92 NSCLC = system: HOP-92 NSCLC
NCI-H522 lung = system: NCI-H522 lung
A549/ATCC NSCLC = system: A549/ATCC NSCLC
786-0 renal = system: 786-0 renal
COLO 205 colon = system: COLO 205 colon
DU-145 prostate = system: DU-145 prostate
MALME-3M melanoma = system: MALME-3M melanoma
MDA-MB-231 breast = system: MDA-MB-231 breast
RXF 393 renal = system: RXF 393 renal
SF-268 CNS = system: SF-268 CNS
SF-295 CNS = system: SF-295 CNS
SF-539 CNS = system: SF-539 CNS
UACC-257 melanoma = system: UACC-257 melanoma
M14 melanoma = system: M14 melanoma
K-562 leukemia = system: K-562 leukemia

Row | Compound | growth (NCI-H23 lung) | growth (NCI-H226 lung) | growth (NCI-H322M lung) | growth (HOP-62 NSCLC) | growth (NCI-H460 lung) | growth (HOP-92 NSCLC) | growth (NCI-H522 lung) | growth (A549/ATCC NSCLC) | growth (786-0 renal) | growth (COLO 205 colon) | growth (DU-145 prostate) | growth (MALME-3M melanoma) | growth (MDA-MB-231 breast) | growth (RXF 393 renal) | growth (SF-268 CNS) | growth (SF-295 CNS) | growth (SF-539 CNS) | growth (UACC-257 melanoma) | growth (M14 melanoma) | growth (K-562 leukemia)
1 | COCCCN1CC(O)=C(c2nc(-c3ccc(C)cc3)cs2)C1=N | 96% | 96.3% | 97.3% | 91.6% | 153% | 147% | 106% | 85.4% | 94.8% | 133% | 102% | 101% | 96.1% | 94.3% | 223% | 123% | 96.9% | 83.7% | 100% | –
2 | [O-][n+]1c(Cl)cc(Cl)c2ccccc21 | 102% | 104% | 115% | 103% | 108% | 89.4% | 104% | 91.9% | – | 107% | 113% | 107% | 100% | 153% | 96.7% | 103% | 125% | 102% | 100% | 85.2%
3 | CCOC(=O)c1cc(C#N)n2ccc3ccccc3c12 | 94.7% | 97.5% | 98.1% | 105% | 100% | 93.5% | 92.2% | 98.8% | – | 112% | 103% | 104% | 102% | 98.9% | 94.2% | 96.5% | 98.7% | 104% | 108% | 106%
4 | CC(C)N1C(=O)/C(=C2\SC(=S)N(C(C)C)C2=O)SC1=S | 94% | 101% | 94% | 95.5% | 101% | 72.3% | 90.6% | 93.8% | – | 110% | 93.6% | 82.6% | 81% | 104% | 94.5% | 101% | 85.1% | 95.8% | 95% | 93%
5 | CCOC(=O)c1cc(C(=O)c2ccc(OC)c(OC)c2)n2c1ccc1ccccc12 | 86.2% | 80.7% | 101% | 85% | 99.2% | 83.3% | 86% | 98.3% | – | 112% | 109% | 93.8% | 66.9% | 95.7% | 81% | 96.9% | 99.9% | 107% | 102% | 86.8%
6 | COc1ccc(C(=O)C2C(C#N)C(C#N)C3c4ccccc4C=CN23)cc1 (stereo not drawn) | 83.3% | 74.7% | 89% | 92.9% | 97.7% | 85.9% | 71.9% | 87.2% | – | 107% | 103% | 92.1% | 79.2% | 77.9% | 91% | 95.8% | 95.4% | 85.7% | 96.2% | 73.1%
7 | N#C/C(=C\c1ccc([N+](=O)[O-])s1)c1nc2cc(Br)ccc2s1 | -27.8% (active) | -75.9% (active) | 85.6% | -35.5% (active) | -26.9% (active) | -55.2% (active) | -45.4% (active) | 5.93% (active) | – | -74.8% (active) | 25.9% | -81.3% (active) | -56.1% (active) | -17.1% (active) | 6.29% (active) | 65.7% | -71% (active) | 5.39% (active) | -81.9% (active) | -5.1% (active)
8 | CN(C)CCC(=O)c1ccc([N+](=O)[O-])cc1 | 109% | 94.8% | 104% | 98.6% | 107% | 89.2% | -23% (active) | 109% | – | 107% | 108% | 104% | 100% | 108% | 112% | 103% | 96.4% | 108% | 102% | 114%
9 | CN1CCN(C(=O)[C@]23CCC(C)(C)C[C@H]2C2=CC[C@@H]4[C@@]5(C)C/C(=C/c6cccnc6)C(=O)C(C)(C)[C@@H]5CC[C@@]4(C)[C@]2(C)CC3)CC1 | – | – | – | 85.2% | – | – | – | – | – | – | – | – | – | – | – | – | – | – | – | –
10 | CCNC(=O)Oc1ccc(/C(=C(\C)c2ccccc2)c2ccc(OCCN3CCCCC3)cc2)cc1 | – | – | – | 59.4% | – | – | – | – | – | – | – | – | – | – | – | – | – | – | – | –
11 | CCNC(=O)Oc1ccc(/C(=C(\C)c2ccccc2)c2ccc(OCCN(CC)CC)cc2)cc1 | 78.9% | 95.6% | – | 96.2% | 86.6% | 70.9% | 93.7% | 65.5% | 66.3% | 52.2% | 95.4% | 81.1% | 87.2% | 70.6% | 80.1% | 43.5% | 60.9% | -0.741% (active) | 39.7% | 18.9%
12 | Cc1c2cc[nH]c(=O)c2c(C)c2c1[nH]c1cc(OCCN3CCN(C)CC3)ccc12 | -18.1% (active) | 2.73% (active) | – | -16.9% (active) | -20.5% (active) | 18.8% | -23.9% (active) | -21.4% (active) | 20.9% | -10.1% (active) | 2.69% (active) | -58.8% (active) | 4% (active) | -25% (active) | 11.8% | 3.16% (active) | -0.233% (active) | -1.41% (active) | -37.1% (active) | –
13 | O=C(CCN1CCCC1)Nc1ccc2c(NCCCCc3ccccc3)c3ccccc3nc2c1 | -57.9% (active) | 63.1% | – | -46.6% (active) | -69% (active) | -2.02% (active) | -38.7% (active) | -45.5% (active) | 15% | -47.1% (active) | -61.8% (active) | -88.7% (active) | -74.9% (active) | 7.61% (active) | -73.2% (active) | 43.4% | -70.3% (active) | -60.8% (active) | -72.6% (active) | -31.2% (active)
14 | O=C(Cn1c[n+](CC(=O)c2ccc(-c3ccccc3)cc2)c2ccccc21)Nc1cccc2cccnc12 | 23.8% | 50.4% | – | 43.2% | 28.7% | -4.57% (active) | 2.6% (active) | 59.9% | 44.4% | -61.8% (active) | 36.9% | 8.16% (active) | -7.75% (active) | 83.7% | 20.3% | 78.1% | 23.6% | 10.1% | 28.1% | 12.6%
15 | Cc1ccc(/C=C(/C#N)n2nnc3cccc(F)c32)cc1 | 4.73% (active) | 23% | – | 21.8% | -34.8% (active) | -6.05% (active) | 11.6% | 11.5% | 1.78% (active) | -19.5% (active) | -24.9% (active) | 36.3% | -38.5% (active) | -51.4% (active) | 21.2% | 16.2% | -48.1% (active) | 52.8% | -13.6% (active) | 6.48% (active)
16 | Nc1ccccc1NC(=O)c1ccc(-n2nc(-c3ccccc3)c3ccccc32)cc1 | 89.1% | 64.7% | – | – | 79.3% | 78.9% | 25% | 74.5% | – | 117% | 87.2% | 68.9% | 42.9% | 88.7% | 68.2% | 90.7% | 48.8% | 86.2% | 88.9% | 43.7%
17 | CCN(CC)c1ccc(/C=N/NC(=O)CSc2nc3ccccc3c(=O)n2CCc2ccc(S(N)(=O)=O)cc2)c(O)c1 | 33.9% | 37.9% | – | 30.4% | 12.8% | 46.8% | -14.6% (active) | 25.4% | 49.5% | 1.47% (active) | 31% | 44.3% | 26% | 44.1% | 32.5% | 38.6% | 22.7% | 16.7% | 31.1% | 7.07% (active)
18 | CCN(CC)CCCC(C)Nc1cc(O)cc2cccnc12 (stereo not drawn) | 98.8% | 112% | – | 104% | 108% | 89.4% | 125% | 96.2% | 118% | 74.5% | 113% | 128% | 69.4% | 105% | 98.6% | 104% | 103% | 93.8% | 113% | 87.4%

Source: PubChem BioAssay (NCI)
